# TIM10 inh – inhibits growth of TIM10 yeast strain; S. cerevisiae TIM10 strain growth, BacTiter-Glo luminescence, 24 h; inhibition, % at 10 µM; 330,000 tested, 1.4% active;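 active = inhibition of 40% or more at the single tested concentration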;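 also: wild-type TIM10 isogenic control strain grown at permissive 25 °C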
# tim23-1 inh – growth inhibitors of tim23-1 mutant yeast; 330,000 tested, 1.3% active; S. cerevisiae tim23-1 growth, BacTiter-Glo luminescence, 24 h; inhibition, % at 20 µM;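 active = growth inhibition of the mutant yeast at or above 50%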;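 also: temperature-sensitive mutant grown at 25 °C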
# Rce1 inhib – blocks yeast Ras-converting enzyme. calls only. 290,000 tested, 0.27% active. yeast membranes, quenched prenylated peptide cleavage fluorescence;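 active = fall in fluorescence gain of 50% or more versus controls, with final raw signal at or below 3038400; inconclusive = same 50% fall but final raw signal above 3038400; inactive = fall in fluorescence gain under 50%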
# Target sequence (Q03530 whole entry, looked up): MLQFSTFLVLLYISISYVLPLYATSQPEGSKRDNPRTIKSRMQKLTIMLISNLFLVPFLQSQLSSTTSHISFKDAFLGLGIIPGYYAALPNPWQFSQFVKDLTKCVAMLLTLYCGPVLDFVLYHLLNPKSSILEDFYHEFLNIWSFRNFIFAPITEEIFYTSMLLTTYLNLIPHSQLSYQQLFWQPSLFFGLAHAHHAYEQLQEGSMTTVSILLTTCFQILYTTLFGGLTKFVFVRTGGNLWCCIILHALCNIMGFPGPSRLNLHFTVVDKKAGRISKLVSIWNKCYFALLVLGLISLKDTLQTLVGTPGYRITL
# tim10-1 inh – tim10-1 yeast growth inhibition. S. cerevisiae tim10-1 ts strain growth, BacTiter-Glo, 24 h. inhibition, % at 20 µM. 330,000 tested, 2.2% active. AID 463190;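 active = inhibition of at least 40%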;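 also: mutant grown at 25 °C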
# PfHsp90 set2 – reduces growth (ATP signal) of yeast expressing P. falciparum Hsp90; S. cerevisiae expressing PfHsp90, BacTiter-Glo ATP, 48 h; yeast lacking PDR1 and PDR3 efflux regulators; inhibition, % at 9.4 µM; AID 504621; 310,000 tested, 0.32% active;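 active = every replicate shows inhibition above about 80%, whatever the replicate mean, limit read from the data; inconclusive = mean inhibition reaches the set limit but some replicate falls short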
# tim10-1 confirm – tim10-1 yeast growth inhibition, confirmed. shares compounds with tim10-1 inh. S. cerevisiae tim10-1 ts strain growth, BacTiter-Glo, 24 h. inhibition, % at 20 µM. 7,400 tested, 56% active. AID 463213;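 active = inhibition of yeast growth at or above a set limit in either of two repeat tests at 20 µM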;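 also: tim10-1 mutant grown at permissive 25 °C to find synthetic lethal compounds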
# TIM10 conf – TIM10 yeast growth inhibition, confirmed. shares compounds with TIM10 inh. S. cerevisiae tim10 strain growth, BacTiter-Glo luminescence, 24 h. inhibition, % at 10 µM. 4,600 tested, 63% active. AID 463215;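 active = inhibition of yeast growth at or above a set limit in either of two replicates at 10 µM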; also: this counterscreen used the strain with wild-type TIM10
# Numbers stand for hits; n = inactive; u = inconclusive; x = no result shown; + = active, no number. Sampled rows, rich in hits. Any-hit rate of the full collection: about 3.7%.
SMILES,TIM10 inh,tim23-1 inh,Rce1 inhib,tim10-1 inh,PfHsp90 set2,tim10-1 confirm,TIM10 conf
COc1ccc(C2C(C#N)=C(N)N(c3sc4c(c3C#N)CCCC4)C3=C2C(=O)CC(C)(C)C3)cc1 (configuration not stated),n,n,n,n,x,x,x
CCc1cccc2c(C(=O)COC(=O)c3ccc([N+](=O)[O-])s3)c[nH]c12,73.8,n,n,63.5,u,n,75.7
CN(Cc1c(F)cccc1Cl)C(=O)c1ccc(NC(=O)CC2SC(N3CCCC3)=NC2=O)cc1 (configuration not stated),n,n,n,n,n,x,x
C=CCn1c(SCc2c(F)cccc2Cl)nnc1-c1ccco1,51,n,x,41,n,37,n
CCOc1cccc2sc(N(CCCN(C)C)C(=O)c3ccc(S(=O)(=O)N4CCc5ccccc5C4)cc3)nc12,41.7,n,n,45.1,n,n,31.6
Cc1ccc(NC(=O)c2cc(S(=O)(=O)NCCC3=CCCCC3)ccc2F)cc1,54,n,n,50,n,41,n
CCN(CC(=O)Nc1c(F)cccc1F)C(=O)c1ccc(NC(=O)CC2SC(N3CCCC3)=NC2=O)cc1 (configuration not stated),n,n,n,n,n,x,x
CCSc1nnc(NC(=O)c2nc(-c3ccccc3)n(-c3ccccc3)n2)s1,50.9,n,n,54.8,n,52.0,n
Cc1scc(-c2n[nH]c(=S)n2C(C)c2ccccc2)c1C (configuration not stated),43,n,n,42,n,n,n
CC1CCCC(C)N1C(=O)COC(=O)CNC(=O)C12CC3CC(CC(C3)C1)C2 (configuration not stated),n,n,n,n,x,x,x
Cc1nc(Nc2ccccc2)sc1-c1ccccc1,63,n,n,54,n,54,n
CC(C)c1ccc(S(=O)(=O)c2ccc(NN)cc2)cc1,42.4,n,x,44.5,n,34.0,31.2
CCOC(=O)CC1C(=O)NCCN1C(=O)c1ccc(Cl)cc1Cl (configuration not stated),n,n,n,n,n,x,x
O=C1CC(c2ccco2)CC(O)=C1C=Nc1ccccc1-c1ccccc1 (configuration not stated),41,n,n,n,x,x,n
NS(=O)(=O)c1ccc(NNC(=O)c2ccc(Br)o2)c([N+](=O)[O-])c1,n,n,x,n,n,x,x
CC(=O)NC(c1cc(Cl)c2cccnc2c1O)C(C)C (configuration not stated),n,n,x,n,n,x,x
COc1cc(-c2nnc(COC(=O)c3nn(CC(C)C)c(=O)c4ccccc34)o2)cc(OC)c1OC,n,n,n,n,n,x,x
Cc1cccc(C)c1N=Cc1c(O)n(-c2nccs2)c(=O)c2ccccc12,55,n,n,46,n,41,n
Cc1ccc(NC(=O)CSc2nnc(-c3n[nH]c4ccccc34)n2-c2ccccc2)c(C)c1,n,n,n,n,n,x,x
O=c1[nH]c2ccc(Cl)cc2c(-c2ccccc2)c1SC(=S)N1CCCCC1,40,n,n,n,n,x,n
O=C(COc1ccccc1F)Nc1ccc(S(=O)(=O)NCc2ccco2)cc1,40.1,n,n,46.2,n,33.1,n
Cc1cc(Br)c(Cl)cc1NC(=O)CN1C(=O)C2C3CC(c4ccccc4)C(C3)C2C1=O (configuration not stated),52,n,n,52,n,43,n
CC(C)N1CCC(N2CCN(C/C=C/c3ccccc3)CC2CCO)CC1 (configuration not stated),n,n,n,n,n,x,x
COc1cccc(C(=O)NC2CC(C)(C)NC(C)(C)C2)c1OC,61,n,x,n,n,x,n
COc1ccc(C(CNC(=O)CNS(=O)(=O)c2ccc(NC(C)=O)cc2)N2CCOCC2)cc1 (configuration not stated),n,n,n,n,n,x,x
SMILES,TIM10 inh,tim23-1 inh,Rce1 inhib,tim10-1 inh,PfHsp90 set2,tim10-1 confirm,TIM10 conf
Cc1ccc(S(=O)(=O)Nc2c(O)ccc3ccccc23)cc1,n,n,n,n,x,x,x
O=C(CP(=O)(c1ccccc1)c1ccccc1)N/N=C/c1cc(Br)cc(Br)c1O,n,n,n,n,n,x,x
CC(O)(c1ccccc1)c1ccc2ccccc2n1 (configuration not stated),x,x,x,x,n,x,x
Nc1nc(-c2ccc(Br)s2)c(Br)s1,52,n,n,54,n,36,n
O=C(/C=C/c1cc2ccccc2o1)c1ccccc1O,58.3,n,n,40.5,n,49.2,57.8
CCOc1ccccc1NC(=O)C(C)CC (configuration not stated),n,n,n,n,n,x,x
S=C(NCCCc1ccccc1)Nc1ccc(Cl)cc1,47.2,n,n,54.9,n,51.7,n
Oc1ccc(-c2nccc(-c3ccc(Br)cc3)n2)cc1,41.3,n,n,46.9,n,48.5,63.5
Cc1cc(C)cc(NC(=O)c2cccnc2)c1,n,n,n,n,n,x,x
CC1CCCN(c2nc(NCc3ccco3)nc(N)c2[N+](=O)[O-])C1 (configuration not stated),n,n,n,n,n,x,x
O=C(COc1ccccc1)N1CCN(c2ncccn2)CC1,n,n,n,n,n,x,x
O=S(=O)(c1ccccc1)N1CCC(O)(CSc2ccc(Cl)cc2)CC1,43,n,x,44,n,37,n
O=C1c2cccc3c([N+](=O)[O-])ccc(c23)C(=O)N1c1nccs1,69,n,n,84,x,73,96
Cc1cccc(C)c1NC(=O)c1ccc([N+](=O)[O-])s1,59,n,n,66,n,54,53
c1ccc(C2Nc3ccccc3-c3nc4ccccc4n32)cc1 (configuration not stated),47,n,u,41,x,n,35
O=C(N/N=C/c1ccc(O)cc1O)c1ccncc1,n,n,n,n,n,x,x
COc1cc(OC)c(/C=N/n2c(C3CCCCC3)n[nH]c2=S)c(OC)c1,n,n,n,n,n,x,x
O=S(=O)(NCCSc1ccc(Cl)cc1)c1ccc(F)cc1,41,n,n,44,n,35,n
O=C(NC(=S)Nc1nc2c(s1)CSc1ccccc1-2)c1ccccc1,44.0,n,n,48.2,n,n,29.9
N#Cc1c(Cl)c(Cl)c2nnc(-c3ccc(Br)cc3)n2c1Cl,58.2,n,n,45.7,x,n,n
COc1ccc(C(=O)Nc2cc(C(=O)O)cc(C(=O)O)c2)cc1Cl,n,n,n,n,n,x,x
O=S(=O)(NCc1ccc2c(c1)OCO2)c1ccc2oc3ccccc3c2c1,49,n,n,n,x,x,35
O=C(C1=C(O)C(=O)N(c2ncccn2)C1c1ccc(Cl)cc1)c1ccco1 (configuration not stated),n,n,n,n,x,x,x
O=C(NC(=S)Nc1ccc(F)cc1)C1CCCCC1,n,n,n,n,n,x,x
Cc1cc(C)c2c(=O)n(CC(=O)Nc3ccc(Cl)cc3)sc2n1,86,n,n,91,n,93,96
CCc1ccccc1OCC(=O)Nc1nc(-c2cccnc2)cs1,n,n,n,n,n,n,x
